Measurements published in PubChem BioAssay (Tox21).
“And” between values parts separate entries of the source, which are not always exact repeats. Identical values can stand only once. Results filed as inconclusive are left out. The source holds several records for some structures; these can differ, active in one and inactive in another. The source made the active and inactive calls. Calls come from the whole dose curve.
% is set by controls: 0 for no effect and ±100 for the full control effect; potency is the fitted concentration of half-maximal effect.

Assay: qHTS assay to identify small molecule antagonists of the sonic hedgehog signaling (Shh) pathway (AID 1259369); note: nearly all actives have a fitted effect of over 45% in size
Conditions: NIH/3T3 Gli1-Luc reporter, Shh antagonist, luminescence 24 h; series mostly up to 42.5 µM; activity change, negative = inhibition: at the top concentration
Procedure, shortened: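 Inhibition of Shh signalling is measured as reduced Gli1-response-element firefly luciferase output in an NIH/3T3-derived stable reporter clone stimulated with conditioned medium for 24hr.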
In the case of `CCOC(=O)Nc1ccc(NCc2ccc(F)cc2)nc1N`, the “activity change, negative = inhibition” value is reported as 18.6% (inactive).
With `CCCCC(CC)COC(=O)c1ccccc1O` (stereo not given) the “activity change, negative = inhibition” value was 11.6% (inactive).
For `O=C1NC(=O)[C@@]2(CCOc3ccc(F)cc32)N1`, the “activity change, negative = inhibition” value was 20.5% (inactive).
For `NC(=O)Nc1ccccc1`, the “activity change, negative = inhibition” value was 46.7% [at 92.4 µM] (inactive).
With `CC/C=C\CC/C=C/C(OCC)OCC` the Potency was 27.3 µM (active).
For `CCO/C([O-])=N/c1c[n+](N2CCOCC2)no1`, the “activity change, negative = inhibition” value was 21.8% (inactive).
With `COC(=O)C1=C(C)NC(C)=C(C(=O)OC)C1c1ccccc1[N+](=O)[O-]` the Potency was 6.12 µM (active) and 6.68 µM (active).
For `CC/C=C\CCOC(C)=O`, the “activity change, negative = inhibition” value was 2.72% [at 92.4 µM] (inactive).
With `CC(C)=CCCC(C)CC(=O)O` (stereo not given) the “activity change, negative = inhibition” value was 6.9% [at 92.4 µM] (inactive).
With `COC(C)(C)CCCC(C)CC=O` (stereo not given) the “activity change, negative = inhibition” value was 0% [at 92.4 µM] (inactive).
With `O=C[C@H](O)[C@@H](O)[C@H](O)[C@H](O)CO` the “activity change, negative = inhibition” value was 17.5% [at 92.4 µM] (inactive).
For `O=c1[nH]c(=O)n([C@H]2C[C@H](O)[C@@H](CO)O2)cc1I`, the “activity change, negative = inhibition” value was -1.9% (inactive).
With `CCCCOCCOCCOCCCC` the “activity change, negative = inhibition” value was 18.6% [at 92.4 µM] (inactive).
In the case of `CC(C)CCCC(C)N` (stereo not given), the “activity change, negative = inhibition” value is reported as 34.5% (inactive).
In the case of `O=c1n(CCO)c(=O)n(CCO)c(=O)n1CCO`, the Potency is reported as “inactive and 27.3 µM (active)”.
With `CCCCCCCCCCCCCCCCC` the “activity change, negative = inhibition” value was 6.19% [at 92.4 µM] (inactive).
For `CCC(=O)OC(C)c1ccccc1` (stereo not given), the “activity change, negative = inhibition” value was 33.1% [at 92.4 µM] (inactive).
For `Nc1c[n+](N2CCOCC2)no1`, the “activity change, negative = inhibition” value was 20.5% (inactive).
For `CC(C)NCC(O)c1ccc(NS(C)(=O)=O)cc1` (stereo not given), the “activity change, negative = inhibition” value was -0.57% [at 92.4 µM] (inactive).
For `CC1(C)CO[C@@H](CC(=O)O)CN1`, the “activity change, negative = inhibition” value was 23.4% (inactive).
With `C1CN(CCOCCN2CCOCC2)CCO1` the “activity change, negative = inhibition” value was 12.3% [at 92.4 µM] (inactive).
For `O=C1CCCCCCCCCCCN1`, the Potency was “inactive”.
For `CCCN(CCC)CCc1cccc2c1CC(=O)N2`, the “activity change, negative = inhibition” value was 10.4% (inactive).
For `CCOC(=O)C(=O)OCC`, the “activity change, negative = inhibition” value was 37.5% [at 92.4 µM] (inactive).
For `CCOC(=O)c1cccc(N)c1`, the “activity change, negative = inhibition” value was 8.85% (inactive).
In the case of `COc1cc(C(=O)N2CCCCCCC2)cc(OC)c1OC`, the “activity change, negative = inhibition” value is reported as -0.475% (inactive).
For `Cc1cc2c(cc1S(N)(=O)=O)S(=O)(=O)CCC2`, the “activity change, negative = inhibition” value was 20.6% (inactive).
For `C[C@H](NC(CCc1ccccc1)C(=O)O)C(=O)N1CCC[C@H]1C(=O)O` (stereo not given in full), the “activity change, negative = inhibition” value was 21.3% (inactive).
For `COc1ccccc1OCC(O)CN1CCN(CC(=O)Nc2c(C)cccc2C)CC1` (stereo not given), the “activity change, negative = inhibition” value was 1.96% (inactive).
With `CN1CCC(=C2c3ccccc3CC(=O)c3sccc32)CC1` the “activity change, negative = inhibition” value was 0.654% (inactive).
In the case of `COCCCOCCCOC`, the “activity change, negative = inhibition” value is reported as 0% [at 92.4 µM] (inactive).
In the case of `Nc1cc(=O)[nH]c(N)n1`, the “activity change, negative = inhibition” value is reported as 29.6% (inactive).
With `NC(=O)c1cn(Cc2c(F)cccc2F)nn1` the “activity change, negative = inhibition” value was 4.49% (inactive).
For `CO/N=C(/C(=O)N[C@@H]1C(=O)N2C(C(=O)OCOC(=O)C(C)(C)C)=C(C)CS[C@H]12)c1csc(N)n1`, the “activity change, negative = inhibition” value was 13% (inactive).
For `CCCCCCCCCCCCCC=O`, the activity change, negative = inhibition was 13.4% [at 8.39 µM] (inactive).
